By inhibition is commonly meant the drop in the measured response relative to a control, in per cent.

Screen size: about 190,000 compounds; about 240 (0.13%) were called active. Many of the other results were omitted from the sample, so actives are more common in it than they were. Unmarked numbers belong to inactive results. Cut-off read from the data, not from the text of the source: active = inhibition above about 40%.

Chain of Bcl-2-related protein A1 (Homo sapiens) (Q16548 whole entry, looked up): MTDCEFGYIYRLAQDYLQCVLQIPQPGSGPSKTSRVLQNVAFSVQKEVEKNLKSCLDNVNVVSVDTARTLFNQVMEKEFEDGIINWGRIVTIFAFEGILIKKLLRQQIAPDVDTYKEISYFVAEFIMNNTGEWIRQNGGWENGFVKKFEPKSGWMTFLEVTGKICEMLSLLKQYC

The assay concerns the target Bcl-2-related protein A1 (Homo sapiens) (UniProt Q16548). In words: inhibitors of Bim binding to Bfl-1, primary screen, biochemical, multiplexed, bead-based flow cytometry (AID 1008).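 Note: 0% = wells without compound plus tracer and 100% = blocker peptide.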 As to conditions: Bim-Bfl-1 binding inhibition, at 10 µM, stronger effect = higher value.
As for `Cc1cc(Cl)c(S(=O)(=O)NCC2CCCO2)cc1OCC(N)=O` (stereo not drawn), the inhibition is 48% (active).
In the case of `Cc1ccc(NC(=S)N(CCN2CCCCC2)Cc2ccco2)cc1C` it was -3%; in that of `O=C(Nc1cccnc1)c1ccc(Cl)cc1[N+](=O)[O-]`, -1%.
Next, `Cc1cc(Cl)c(S(=O)(=O)Nc2ccc3c(c2)OCCO3)cc1OCC(N)=O`: -2%; `O=C(Cc1ccc(F)cc1)N/N=C/c1ccc2c(c1)OCO2`: -2%.
Turning to `COc1ccc(N(C)S(=O)(=O)c2cccc3nsnc23)cc1`, the inhibition is -6%.
In the case of `O=C(CCN1C(=O)c2ccccc2C1=O)C1=NN[C@@H]2C(=O)N(c3ccc(F)cc3)C(=O)[C@H]12` it was -9%; in that of `C=CCOC(=O)C1=C(C)N=C2SCCC(=O)N2C1/C=C/c1ccccc1OC` (stereo not drawn), -9%.
`COc1ccc(S(=O)(=O)Nc2ccc(O)c(Sc3nc4ccccc4s3)c2)cc1`: the inhibition is 9%.
On to `CC1CCN(S(=O)(=O)c2ccc(S(=O)(=O)NCc3cccnc3)cc2)CC1`, for which the inhibition is 6%.
In the case of `O=C(NNC(=O)C1C2CCC(C2)C1C(=O)O)c1ccc(Cl)cc1` (stereo not drawn) it was -8%; in that of `CC(C)CN(C(=O)CN1CCN(S(=O)(=O)c2ccccc2)CC1)c1c(N)n(CC(C)C)c(=O)[nH]c1=O`, -2%.
Regarding `CN1CCN(c2nc(Nc3ccc(O)cc3)nc3ccccc23)CC1`, the inhibition was -5%.
In the case of `N#C/C(=C(\O)C(F)(F)F)c1nnc2n1CCCCC2` it was -5%.
In the case of `O=C(CCN1CCCCC1)N=Nc1c(O)[nH]c2ccccc12`, the inhibition was 0%.
In the case of `Cc1cccc(NC(=S)NCCN(C2CCCCC2)C2CCCC2)c1` it was -2%; in that of `Cc1cccc(C)c1N1CCN(S(=O)(=O)N2CCCCC2)CC1`, -3%.
For `C/C(=N/NS(=O)(=O)c1ccccc1)c1ccc(NC(=O)C(F)(F)F)cc1`, the inhibition was -2%.
Next, `Fc1ccc(COc2cccc(-c3n[nH]c(=S)o3)c2)cc1`: 5%.
On to `C/C(CC(=O)Nc1cccc(F)c1)=N\NC(=O)C(=O)NC1CCCCC1`, for which the inhibition was 0%.
Next, `CCOC(=O)c1cc2c(nc1NC(=S)Nc1ccccc1)CC(C)(CC)OC2` (stereo not drawn): -11%; `Cc1cccc2cc(CN(C(=O)c3cccs3)c3ccccc3)c(=O)[nH]c12`: -5%.
With `CCOC(=O)/C(C#N)=C/c1cn(CCC(=O)O)nc1-c1ccc(Br)cc1`, the inhibition was -9%.
For the compound `C/C(=C\c1ccco1)C1Nc2cccc3cccc(c23)N1`, the inhibition is 45% (active).
Take `CCOC(=O)Cc1csc(NC(=O)COc2ccc3c(C)cc(=O)oc3c2)n1`: the inhibition is -4%.
In the case of `Cc1cc([N+](=O)[O-])ccc1NC1CCCC1` it was -7%; in that of `COc1cc(OC)c(C(=O)OCC(=O)N2CC(=O)Nc3ccccc32)cc1OC`, -1%; in that of `CCOC(=O)c1sc(-c2cccc([N+](=O)[O-])c2)cc1N`, -1%.
For the compound `CSCc1cc(N(C)C)nc(SCc2ccc(Cl)cc2Cl)n1`, the inhibition was 52% (active).
In the case of `O=S(=O)(c1ccc(-c2ccccc2)cc1)N1CCCC1` it was -7%; in that of `CCc1cccc(CC)c1NC(=S)NCc1ccc2[nH]c(C)cc2c1`, -2%.
In the case of `Cc1ccc(/C=C/C(=O)Nc2ccc([N+](=O)[O-])c(NC(=O)/C=C/c3ccc(C)o3)c2)o1`, the inhibition was 40% (active).
For `O=C1C=CC(=O)N1c1ccc(N2CCCCC2)cc1`, the inhibition was 11%.
In the case of `CC(=O)Nc1cccc(/C(C)=N/NC(=O)c2c(-c3ccccc3Cl)noc2C)c1` it was 0%; in that of `OCCC1CN(Cc2ccc3nsnc3c2)CCN1C1CCCC1` (stereo not drawn), -8%; in that of `Nc1nc(-c2sc3nc4c(cc3c2N)CCCC4)nc(N2CCOCC2)n1`, -5%.
Regarding `Cc1ccc(N(C(=O)c2ccc(CN3CCOCC3)o2)C(C(=O)NCCC(C)C)c2cccs2)c(C)c1` (stereo not drawn), the inhibition is -7%.
On to `CCOc1ccccc1/C=N/NC(=O)CNC(=O)COc1ccccc1`, for which the inhibition was 54% (active).
With `CC(C(=O)NC1CCCC1)N(c1ccc(Oc2ccccc2)cc1)S(C)(=O)=O` (stereo not drawn), the inhibition is -2%.
Turning to `CC(/C=N/NC(=O)c1cc(-c2ccc3ccccc3c2)n[nH]1)=C\c1ccco1`, the inhibition is 8%.
Consider `O=c1[nH]c2ccccc2n2c(-c3ccccc3)nnc12`, for which the inhibition is 54% (active).
Regarding `CCc1ccc(NC(=O)C(=O)N/N=C(\C)CC(=O)NCCOC)cc1`, the inhibition is -3%.
In the case of `COC(=O)COc1ccc(C2NC(=O)NC(C)=C2C(=O)NCc2ccccc2)cc1OC` (stereo not drawn) it was -9%; in that of `O=C(O)c1cccc(N2C(=O)Nc3ccccc3N2O)c1`, 0%.
In the case of `S=c1ccc2ccccc2[nH]1`, the inhibition was -4%.
As for `CCOC(=O)c1cnc2[nH]c3ccccc3n2c1=O`, the inhibition is -8%.
With `CC1CCN(C2=NC(=O)/C(=C/c3cn[nH]c3-c3ccccc3)S2)CC1`, the inhibition is -13%.
Next, `O=C(O)CC(Cc1ccccc1)C(=O)Nc1ccc([N+](=O)[O-])cc1` (stereo not drawn): -14%; `O=C(O)c1cccc(S(=O)(=O)Nc2ccc(O)cc2Sc2nc3ccccc3s2)c1`: 7%; `COC(=O)c1cc2c(ccn2C)n1C`: -5%.
In the case of `CCCCNS(=O)(=O)c1ccc2nc(SCC(=O)Nc3cc(C)cc(C)c3)[nH]c2c1`, the inhibition was -1%.
In the case of `CCN(CC)CCCNC(=O)c1ccc2c(=O)n(Cc3ccc4c(c3)OCO4)c(=S)[nH]c2c1`, the inhibition was -5%.
For the compound `COc1cc(OC)cc(-c2nnc(N(C)C(=O)c3ccncc3)s2)c1`, the inhibition was -10%.
In the case of `C/C(=N\NC(=O)COc1c(C)cccc1C)c1cccs1` it was -7%.
`Cc1ccc(C2CCN(C(=S)Nc3cccc(Cl)c3)C2)cc1` (stereo not drawn): the inhibition was -4%.
In the case of `Cc1n[nH]c(=O)n1-c1ccc(C(C)C)cc1` it was -5%; in that of `C=CS(=O)c1sc(Cl)c(N2CCOCC2)c1[N+](=O)[O-]` (stereo not drawn), 57% (active); in that of `COc1cccc(CNC(=O)CCC2CCCN(Cc3ccc(OC(F)F)cc3)C2)c1` (stereo not drawn), -4%.
Next, `CCOC(=O)CNC(=O)/C(=C\c1ccc(F)cc1)NC(=O)c1ccccc1`: -7%.
Regarding `COc1ccc(CNc2c(CO)cnc3c2cnn3C)cc1`, the inhibition is -3%.
In the case of `CCc1ccc(NC2Nc3cc(C)nn3S2)cc1` (stereo not drawn) it was -1%; in that of `COc1cccc(C(O)Cc2nc3ccccc3n2C)c1OC` (stereo not drawn), -3%; in that of `CN(C(=O)CSc1nnc(Nc2ccccc2)s1)C1CCS(=O)(=O)C1` (stereo not drawn), -5%.
Turning to `Cc1cc(Cl)ccc1NC(=S)N1CCC(C(N)=O)(N2CCCCC2)CC1`, the inhibition was 0%.
As for `C=CCN(CC=C)C(=O)COC(=O)c1n[nH]c2ccccc12`, the inhibition was -7%.
Next, `CCc1ccc(C(=O)OCC(=O)NCC(F)(F)F)cc1`: -3%.
Turning to `O=C(NCc1ccccn1)c1ccc2nc(-c3ccco3)c(-c3ccco3)nc2c1`, the inhibition was 43% (active).
Next, `CSCCC(NC(=O)c1cc([N+](=O)[O-])cc([N+](=O)[O-])c1)c1nc2ccccc2[nH]1` (stereo not drawn): -16%; `COC(=O)Cn1cc(/C=C/[N+](=O)[O-])c2ccccc21`: 4%; `Cc1csc(Nc2ccc(Cl)cc2)[n+]1-c1ccc(Cl)cc1`: 5%.
In the case of `CC(OC(=O)c1ccccc1OCc1ccc(Cl)cc1)C(N)=O` (stereo not drawn) it was -4%; in that of `CC(/C=N/NC(=O)c1ccncc1)=C\c1ccco1`, -1%; in that of `Cc1ccc(/C=N/NC(=O)CNC(=O)COc2ccccc2)o1`, -12%.
Take `COc1ccc(S(=O)(=O)N2CCCCCC2)cc1C(=O)OCC(=O)Nc1cc(C)on1`: the inhibition is -1%.
Next, `O=C1N/C(=C/c2cccn2-c2ccccc2)C(=O)N1c1cccc(Cl)c1`: -2%; `Cc1cccc(CSc2nc3c(c(=O)n2C)SCC3)c1`: -2%; `CN(C)S(=O)(=O)N1CCN(c2ccc([N+](=O)[O-])cc2)CC1`: 0%.
Next, `CCCCCN(C(=O)NC(=O)Nc1cccc(C)c1C)S(C)(=O)=O`: -7%; `Cc1cc(OC(=O)c2ccccc2)c([N+](=O)[O-])c(=O)[nH]1`: -5%; `COc1ccc(CNC(=O)COC(=O)/C=C/c2ccc(S(=O)(=O)N3CCOCC3)cc2)cc1`: -3%.
Turning to `CC1Cc2ccccc2N1C1=CC(=O)CC(C)(C)C1` (stereo not drawn), the inhibition was -4%.
Turning to `CCOc1ccc(C(CC(=O)O)n2cnnn2)cc1OC` (stereo not drawn), the inhibition is -4%.
On to `Cc1ccc(C2=N/C(=C\c3ccc(OS(=O)(=O)c4ccc(C)cc4)cc3)C(=O)O2)cc1`, for which the inhibition was -2%.
In the case of `CC1(c2ccccc2)CC(C)(C)N(C(=O)c2cc([N+](=O)[O-])cc([N+](=O)[O-])c2)c2ccccc21` (stereo not drawn) it was -1%; in that of `Cc1cccc(C2c3[nH]c4ccccc4c3CCN2C(=O)c2cc(-c3cccn3C)n[nH]2)n1` (stereo not drawn), -4%.
As for `O=C(COC(=O)/C(=C/c1cccs1)c1cccs1)NCc1ccccc1Cl`, the inhibition was 0%.
As for `CCOC(=O)N1CCC(NC(=O)C(NS(=O)(=O)c2ccc3c(c2)CCN3C(=O)CC)C(C)C)CC1` (stereo not drawn), the inhibition was -4%.
Next, `CC(C)C(C)(C#N)NC(=O)CSc1nc2scc(-c3ccccc3)c2c(=O)[nH]1` (stereo not drawn): 3%.
Turning to `Nc1nc(CC(=O)CSc2ccc(Cl)cc2)nc(Nc2ccc(F)cc2)n1`, the inhibition was -12%.
In the case of `c1ccc(-c2cc3c(NCC4COc5ccccc5O4)ncnc3s2)cc1` (stereo not drawn) it was -5%; in that of `N=c1c2c3c(sc2ncn1N)CCCC3`, -7%.
In the case of `Cc1nonc1C1CCCN1Cc1nc(-c2ccc(F)cc2F)oc1C` (stereo not drawn), the inhibition was -4%.
In the case of `Cc1ccc(SCCC(=O)NCc2ccccn2)cc1` it was 4%.
In the case of `Nc1nc(SCc2ccc([N+](=O)[O-])cc2)c2ncn(C3OC(CO)C(O)C3O)c2n1` (stereo not drawn), the inhibition is -10%.
In the case of `CC1CCCN(S(=O)(=O)c2ccc(N(C(=O)c3cnccn3)C(C(=O)NC3CCCCC3)c3cccs3)cc2)C1` (stereo not drawn) it was -2%.
Next, `Cc1ccc(NC(=O)Cn2c(=O)n(CCC(=O)NC3CCN(Cc4ccccc4)CC3)c(=O)c3ccccc32)cc1`: -9%; `Cn1nnnc1SCC(=O)NNC(=O)c1ccc(Br)cc1`: -10%.
In the case of `Cc1ccccc1NC(=O)CN1C(=O)N/C(=C\c2cccn2-c2cccc(C(=O)O)c2)C1=O` it was -3%.

These data come from PubChem BioAssay AID1008 (NMMLSC, 2008).
